According to PubChem BioAssay AID1159580 (chemical genetic matrix, 2015):
Where “and” joins values, the source holds several entries; their conditions need not be identical. Identical values can stand only once. The whole screen tested about 5,500 compounds, of which about 2,000 (36%) were called active. Not shown: some 18% with an inconclusive outcome. Cut-off read from the data, not from the text of the source: active = normalized growth mostly below about 0.91 (no sharp cut-off); inconclusive = no clear call, values can overlap the other calls; inactive = mostly above about 0.92. The list shows a part of the results.

Experiment: chemical genetic growth profiling, strain panel (AID 1159580);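 note: tested at 20 µM; growth read once vehicle control cultures reached saturation at 30 °C; 1 = growth at the plate median or of vehicle wells; lower values mean less growth of the strain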
Details: S. cerevisiae deletion strains, growth OD

Measured: normalized growth

CCOc1cccc(C(=O)c2ccc(O)c(O)c2O)c1
active: locus YAL021C, strain ccr4, stronger effect = lower value 0.601 | locus YAL026C, strain drs2, stronger effect = lower value 0.813 | locus YAL030W, strain snc1, stronger effect = lower value 0.928 | locus YBL061C, strain skt5, stronger effect = lower value 0.888 | locus YBR009C, strain hhf1, stronger effect = lower value 0.879 | locus YBR023C, strain chs3, stronger effect = lower value 0.806 | locus YBR231C, strain swc5, stronger effect = lower value 0.783 | locus YCL029C, strain bik1, stronger effect = lower value 0.776 | locus YDL035C, strain GPR1, stronger effect = lower value 0.804 | locus YDL074C, strain BRE1, stronger effect = lower value 0.67 | locus YDL101C, strain DUN1, stronger effect = lower value 0.752 | locus YDL185W, strain tfp1, stronger effect = lower value 0.586 | locus YDL192W, strain arf1, stronger effect = lower value 0.815 | locus YDR069C, strain doa4, stronger effect = lower value 0.566 | locus YDR101C, strain arx1, stronger effect = lower value 0.889 | locus YDR137W, strain rgp1, stronger effect = lower value 0.643 | locus YDR159W, strain sac3, stronger effect = lower value 0.84 | locus YDR162C, strain NBP2, stronger effect = lower value 0.672 | locus YDR297W, strain sur2, stronger effect = lower value 0.916 | locus YDR318W, strain mcm21, stronger effect = lower value 0.877 | locus YDR334W, strain swr1, stronger effect = lower value 0.886 | locus YDR335W, strain msn5, stronger effect = lower value 0.84 | locus YDR388W, stronger effect = lower value 0.923 | locus YDR502C, strain sam2, stronger effect = lower value 0.791 | locus YEL003W, strain gim4, stronger effect = lower value 0.839 | locus YER015W, strain faa2, stronger effect = lower value 0.89 | locus YER111C, strain swi4, stronger effect = lower value 0.815 | locus YER155C, strain BEM2 (second series), stronger effect = lower value 0.847 | locus YER155C, strain BEM2, stronger effect = lower value 0.858 | locus YFR010W, strain ubp6, stronger effect = lower value 0.84 | locus YGL086W, strain mad1, stronger effect = lower value 0.782 | locus YGL173C, strain kem1, stronger effect = lower value 0.766 | locus YGL248W, strain PDE1, stronger effect = lower value 0.792 | locus YGL253W, strain hxk2, stronger effect = lower value 0.901 | locus YGR135W, strain pre9, stronger effect = lower value 0.777 | locus YHR013C, strain ard1, stronger effect = lower value 0.81 | locus YHR027C, strain rpn1, stronger effect = lower value 0.83 | locus YHR079C, strain IRE1 (second series), stronger effect = lower value 0.859 | locus YHR129C, strain ARP1, stronger effect = lower value 0.761 | locus YHR142W, strain chs7, stronger effect = lower value 0.776 | locus YHR200W, strain rpn10, stronger effect = lower value 0.859 | locus YIL066C, strain RNR3, stronger effect = lower value 0.8 | locus YIL073C, strain SPO22, stronger effect = lower value 0.654 | locus YJL095W, strain BCK1 (second series), stronger effect = lower value 0.867 | locus YJL164C, strain tpk1, stronger effect = lower value 0.811 | locus YJL166W, strain qcr8, stronger effect = lower value 0.872 | locus YJL187C, strain SWE1 (second series), stronger effect = lower value 0.42 | locus YJL187C, strain SWE1, stronger effect = lower value 0.895
inactive: locus YBR021W, strain FUR4, stronger effect = lower value 0.898 | locus YBR171W, strain sec66, stronger effect = lower value 0.918 | locus YBR229C, strain ROT2, stronger effect = lower value 0.938 | locus YBR279W, strain paf1, stronger effect = lower value 0.933 | locus YCL011C, strain gbp2, stronger effect = lower value 0.941 | locus YCL016C, strain dcc1, stronger effect = lower value 0.963 | locus YCL061C, strain MRC1, stronger effect = lower value 0.933 | locus YCL069W, strain vba3, stronger effect = lower value 0.975 | locus YCR088W, strain abp1, stronger effect = lower value 0.969 | locus YDL005C, strain med2, stronger effect = lower value 0.974 | locus YDL040C, strain nat1, stronger effect = lower value 0.963 | locus YDR001C, strain nth1, stronger effect = lower value 0.955 | locus YDR195W, strain ref2 0.99 | locus YDR392W, strain spt3, stronger effect = lower value 0.807 | locus YEL037C, strain rad23, stronger effect = lower value 0.925 | locus YEL061C, strain CIN8 (second series), stronger effect = lower value 0.955 | locus YER016W, strain bim1, stronger effect = lower value 0.953 | locus YER110C, stronger effect = lower value 0.979 | locus YER167W, strain BCK2, stronger effect = lower value 0.909 | locus YGL078C, strain dbp3, stronger effect = lower value 0.956 | locus YGL167C, strain pmr1, stronger effect = lower value 0.935 | locus YGL227W, strain vid30, stronger effect = lower value 0.984 | locus YGL240W, strain doc1, stronger effect = lower value 0.978 | locus YGR252W, strain gcn5, stronger effect = lower value 0.77 | locus YHR030C, strain SLT2, stronger effect = lower value 0.978 | locus YHR079C, strain IRE1, stronger effect = lower value 1.02 | locus YHR094C, strain hxt1, stronger effect = lower value 0.965 | locus YIL125W, strain kgd1, stronger effect = lower value 0.951 | locus YIR030C, strain dcg1, stronger effect = lower value 0.958 | locus YJL092W, strain hpr5, stronger effect = lower value 0.97 | locus YJL115W, strain asf1, stronger effect = lower value 0.971 | locus YJL129C, strain trk1, stronger effect = lower value 0.936 | locus YJL134W, strain LCB3, stronger effect = lower value 0.932 | locus YJL154C, strain vps35, stronger effect = lower value 0.959 | locus YJL168C, strain set2, stronger effect = lower value 0.964 | locus YJR066W, strain TOR1, stronger effect = lower value 0.981
0.603 (active) and 0.961 (inactive): locus YJL095W, strain BCK1, stronger effect = lower value
